Values joined by “and” are separate entries in the source; they are usually repeats but may differ in a detail not shown here. Equal values may be shown once. In all, about 5,500 compounds went through this assay and about 2,000 (36%) were called active. Roughly 18% stayed inconclusive and do not appear here. No stated cut-off is given here; in the data, active means normalized growth mostly below about 0.91 (no sharp cut-off); inconclusive means no clear call, values can overlap the other calls; inactive means mostly above about 0.92. The list shows a part of the results.
Experiment: chemical genetic growth profiling, strain panel (AID 1159580);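 further: tested at 20 µM; growth read once vehicle control cultures reached saturation at 30 °C; 1 = growth at the plate median or of vehicle wells; lower values mean less growth of the strain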
Conditions: S. cerevisiae deletion strains, growth OD

Measured: normalized growth

CN[C@H](CC(=O)O)C(=O)O
inactive: locus YAL013W, strain DEP1, active compounds read low 0.983 | locus YAL021C, strain ccr4, active compounds read low 0.988 | locus YAL026C, strain drs2, active compounds read low 1.02 | locus YAL030W, strain snc1, active compounds read low 1.01 | locus YBL061C, strain skt5, active compounds read low 1.02 | locus YBR009C, strain hhf1, active compounds read low 1.01 | locus YBR021W, strain FUR4, active compounds read low 1.02 | locus YBR023C, strain chs3, active compounds read low 1.03 | locus YBR171W, strain sec66, active compounds read low 1.01 | locus YBR229C, strain ROT2, active compounds read low 0.998 | locus YBR231C, strain swc5, active compounds read low 1.02 | locus YBR279W, strain paf1, active compounds read low 1.01 | locus YCL011C, strain gbp2, active compounds read low 1.03 | locus YCL016C, strain dcc1, active compounds read low 1.02 | locus YCL029C, strain bik1, active compounds read low 0.985 | locus YCL061C, strain MRC1, active compounds read low 1 | locus YCL069W, strain vba3, active compounds read low 1.01 | locus YCR088W, strain abp1, active compounds read low 1.02 | locus YDL005C, strain med2, active compounds read low 1.03 | locus YDL035C, strain GPR1, active compounds read low 0.989 | locus YDL040C, strain nat1, active compounds read low 1.02 | locus YDL074C, strain BRE1, active compounds read low 1.04 | locus YDL101C, strain DUN1, active compounds read low 0.995 | locus YDL134C, strain PPH21, active compounds read low 0.987 | locus YDL185W, strain tfp1, active compounds read low 0.968 | locus YDL192W, strain arf1, active compounds read low 0.967 | locus YDR001C, strain nth1, active compounds read low 1.03 | locus YDR069C, strain doa4, active compounds read low 1.02 | locus YDR101C, strain arx1, active compounds read low 1.03 | locus YDR137W, strain rgp1, active compounds read low 0.967 | locus YDR159W, strain sac3, active compounds read low 1.03 | locus YDR162C, strain NBP2, active compounds read low 0.964 | locus YDR195W, strain ref2 1.05 | locus YDR297W, strain sur2, active compounds read low 1.02 | locus YDR318W, strain mcm21, active compounds read low 0.98 | locus YDR334W, strain swr1, active compounds read low 1.01 | locus YDR335W, strain msn5, active compounds read low 1.01 | locus YDR388W, active compounds read low 0.972 | locus YDR392W, strain spt3, active compounds read low 0.969 | locus YDR502C, strain sam2, active compounds read low 0.989 | locus YEL003W, strain gim4, active compounds read low 1.01 | locus YEL037C, strain rad23, active compounds read low 1.02 | locus YEL061C, strain CIN8 (second series), active compounds read low 1.03 | locus YEL061C, strain CIN8, active compounds read low 0.994 | locus YER015W, strain faa2, active compounds read low 1.02 | locus YER016W, strain bim1, active compounds read low 1.02 | locus YER110C, active compounds read low 0.945 | locus YER111C, strain swi4, active compounds read low 1.02 | locus YER155C, strain BEM2 (second series), active compounds read low 1.06 | locus YER155C, strain BEM2, active compounds read low 1 | locus YER167W, strain BCK2, active compounds read low 0.998 | locus YFR010W, strain ubp6, active compounds read low 1.03 | locus YGL078C, strain dbp3, active compounds read low 0.975 | locus YGL086W, strain mad1, active compounds read low 1.02 | locus YGL167C, strain pmr1, active compounds read low 1.01 | locus YGL173C, strain kem1, active compounds read low 1.01 | locus YGL227W, strain vid30, active compounds read low 1.03 | locus YGL240W, strain doc1, active compounds read low 1.04 | locus YGL248W, strain PDE1, active compounds read low 0.996 | locus YGL253W, strain hxk2, active compounds read low 1.02 | locus YGR135W, strain pre9, active compounds read low 0.923 | locus YGR252W, strain gcn5, active compounds read low 0.979 | locus YHR013C, strain ard1, active compounds read low 1.04 | locus YHR027C, strain rpn1, active compounds read low 1.02 | locus YHR030C, strain SLT2, active compounds read low 0.991 and 1.03 | locus YHR079C, strain IRE1 (second series), active compounds read low 0.992 | locus YHR079C, strain IRE1, active compounds read low 1.04 | locus YHR094C, strain hxt1, active compounds read low 0.981 | locus YHR129C, strain ARP1, active compounds read low 0.995 | locus YHR142W, strain chs7, active compounds read low 1.03 | locus YHR200W, strain rpn10, active compounds read low 0.98 | locus YIL066C, strain RNR3, active compounds read low 1 | locus YIL073C, strain SPO22, active compounds read low 0.913 | locus YIL125W, strain kgd1, active compounds read low 1 | locus YIR030C, strain dcg1, active compounds read low 0.983 | locus YJL092W, strain hpr5, active compounds read low 1.01 | locus YJL095W, strain BCK1 (second series), active compounds read low 1.02 | locus YJL095W, strain BCK1, active compounds read low 1.01 and 1.06 | locus YJL115W, strain asf1, active compounds read low 1.03 | locus YJL129C, strain trk1, active compounds read low 1.09 | locus YJL134W, strain LCB3, active compounds read low 0.993 | locus YJL154C, strain vps35, active compounds read low 1.02 | locus YJL164C, strain tpk1, active compounds read low 0.998 | locus YJL166W, strain qcr8, active compounds read low 1.03 | locus YJL168C, strain set2, active compounds read low 0.98 | locus YJL187C, strain SWE1 (second series), active compounds read low 1 | locus YJL187C, strain SWE1, active compounds read low 1.01 | locus YJR043C, strain POL32, active compounds read low 1
